About 20 (0.007%) of roughly 270,000 compounds were called active. These entries were drawn from the full list. Values without a mark were called inactive. Calls follow the shape of the dose curve; as a rule, active = well fitted inhibition curve with a large enough effect; inconclusive = small, poorly fitted or top-dose-only effect, or effect the other way; inactive = flat fitted curve, though single readings scatter.
The compounds below were run against Galactokinase (Homo sapiens) (UniProt P51570) (assay: qHTS Assay for Inhibitors of Human Galactokinase (GALK)). Conditions: Purified GALK, Kinase-Glo residual ATP luminescence; series mostly up to 57.5 µM; activity change, negative = inhibition: at the top concentration.
Chain of Galactokinase (Homo sapiens) (P51570 whole entry, looked up): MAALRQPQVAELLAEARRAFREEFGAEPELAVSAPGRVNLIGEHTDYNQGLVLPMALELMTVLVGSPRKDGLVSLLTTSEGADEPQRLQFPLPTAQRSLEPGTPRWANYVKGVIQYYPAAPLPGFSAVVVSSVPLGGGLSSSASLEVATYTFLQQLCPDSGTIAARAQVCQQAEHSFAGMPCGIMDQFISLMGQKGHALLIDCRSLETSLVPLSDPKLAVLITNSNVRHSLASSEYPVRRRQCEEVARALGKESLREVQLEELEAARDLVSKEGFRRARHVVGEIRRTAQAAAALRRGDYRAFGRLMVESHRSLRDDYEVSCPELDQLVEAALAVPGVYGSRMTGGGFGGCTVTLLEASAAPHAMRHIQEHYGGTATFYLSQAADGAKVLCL
Text: NIH Molecular Libraries Probe Production Centers Network [MLPCN] NIH Chemical Genomics Center [NCGC] MLPCN Grant: R03 MH085689-01 Assay Submitter (PI): Kent Lai (University of Utah School of Medicine, 50 N Mario Capecchi Drive, Salt Lake City, UT 84132) NCGC Assay Overview: Inherited deficiency of galactose-1-phosphate uridyltransferase (GALT) can result in a potentially lethal disorder called Classic Galactosemia (OMIM 230400). Several lines of evidence indicate that an elevated level of galactose-1-phosphate (gal-1-p), the product of galactokinase (GALK), is a major, if not sole, pathogenic mechanism in patients with classic galactosemia. Therefore, finding inhibitors of GALK is a potential novel therapy for this inherent metabolic disease and is the long term goal of this project. GALK (provided by the assay submitter) was assayed using ATP and D-(+)-Galactose (Sigma-Aldrich cat# G0750) as substrates. Promega Kinase-Glo Plus (cat# V3774) technology was used to detect the residual ATP following kinetic reaction. Briefly, the Kinase-Glo Plus contains Ultra-Glo [2] luciferase and D-luciferin which generates a bioluminescence signal from the remaining ATP.
NCGC Assay Protocol Summary: Three uL/well of ATP-buffer solution (35 uM ATP, 20mM HEPES pH8.0, 5 mM MgCl2, 60 mM NaCl, 1 mM DTT, 0.01% BSA final concentration) was dispensed into 1536-well, assay plates (Greiner, solid white medium-binding plates) with Aurora Discovery BioRAPTR Flying Reagent Dispenser (FRD; Beckton-Dickenson). Compound solution (23 nL) was transferred to the assay plate using the Kalypsys 1536-pin tool. One uL/well GALK-galactose solution (5 nM GALK, 100 uM galactose, 20 mM HEPES pH8.0, 5 mM MgCl2, 60 mM NaCl, 1 mM DTT, 0.01% BSA final concentration) was then added using the FRD yielding a total kinase reaction volume of 4 uL/ well. After 1 hour of room temperature incubation, 4 uL Kinase-Glo Plus reagent was added for a final assay volume of 8 uL/ well. Luminescence was detected with the ViewLux plate reader (Perkin Elmer, Waltham, MA) after 10 min incubation using a 1 sec exposure time and 2x binning.
% is scaled to controls: 0 for no effect and ±100 for the full control effect.

| SMILES | activity change, negative = inhibition [%] |
| --- | --- |
| Cc1cccc(Nc2nc(-c3ccccc3)cs2)n1 | -8.33 |
| COc1ccc(/C=C(\C#N)c2c[nH]c3ccccc23)cc1 | -9.3 |
| COc1ccc(CCc2nc(-c3cccs3)no2)cc1 | 8.36 |
| O=C(Nc1ncc([N+](=O)[O-])s1)C1COc2ccccc2O1 (centres undefined) | -1.73 |
| COCCN1C(=O)N(c2ccc(Cl)cc2)C(=O)C1CC(=O)Nc1cc(OC)cc(OC)c1 (centres undefined) | -3.36 |
| Cc1c(C)n(Cc2ccc(Cl)cc2)c2ccc(C(=O)NCCCN3CCOCC3)cc12 | 0.0996 |
| Cc1cccc2sc(N(CCCN(C)C)C(=O)CCS(=O)(=O)c3ccccc3)nc12 | -3.45 |
| O=C(c1ccco1)N1CCN(C(=O)c2cc(-c3ccccc3F)no2)CC1 | -2.53 |
| CCOC(=O)c1csc(CCNC(=O)c2oc3c(Cl)cc(C)cc3c2C)n1 | 1.74 |
| COc1ccc(NC(=O)C/C(C)=N/NC(=O)c2cnccn2)cc1Cl | -0.29 |
| COc1ccc(/C=N/Nc2ccccc2C(=O)O)cc1 | 9.98 |
| Cc1ccc(CNC(=O)C(=O)c2cn(CC(=O)N3CCOCC3)c3ccccc23)cc1 | 4.39 |
| COc1ccc(C)cc1N(CC(=O)N1CCCC1)S(=O)(=O)c1ccccc1 | -1.96 |
| CC(c1ccccn1)N(C)C(=O)c1ccc2nc(Cc3cccc(Cl)c3)oc2c1 (centres undefined) | -5.08 |
| COc1ccc(OC)c(/C(C)=N\NC(=O)c2cc3cc(Cl)ccc3n2C)c1 | -6.12 |
| O=C(O)c1ccccc1NC(=O)c1ccccc1-c1ccccc1C(=O)O | -2.67 |
| CCS(=O)(=O)Nc1ccc(C(=O)NCCSc2ccccc2)cc1 | 1.48 |
| O=C(NCCc1ccc(Cl)cc1)c1cccc(N2CCCC2=O)c1 | 3.57 |
| Cc1cc(=O)n2nc(N3CCCC(C(=O)NCc4ccc(Cl)cc4)C3)sc2n1 (centres undefined) | -5.56 |
| Cc1ccc(C)c(S(=O)(=O)N2CCCOC2CNC(=O)C(=O)NC2CCCCC2)c1 (centres undefined) | 6.08 |
| COc1ccc(C(=O)CCc2ccccc2O)c(OC)c1 | -3.17 |
| O=C(/C=C/c1ccco1)NC(=S)N1CCCCC1 | 3.47 |

| SMILES | activity change, negative = inhibition [%] |
| --- | --- |
| CN(Cc1cnccn1)C(=O)c1cc(COc2cccc(C(F)(F)F)c2)on1 | -2.79 |
| O=C(N/N=C/c1c[nH]c2ccccc12)c1ccccc1O | 1.38 |
| Oc1ccccc1C1=NN(c2ccccc2)C(c2ccccc2)C1 (centres undefined) | -5.98 |
| CCCN1CCn2c3c(c4cc(Br)ccc42)CCCC31 (centres undefined) | -0.0592 |
| COC(=O)c1cc(NS(=O)(=O)c2ccc3c(c2)c(=O)n(C)c(=O)n3C)cc(C(=O)OC)c1 | 1.26 |
| CC(=O)c1ccc(S(=O)(=O)NCc2nnnn2-c2ccccc2)cc1 | 0.831 |
| COc1cccc2[nH]c(C(=O)NCCc3ccccc3)cc12 | -0.172 |
| Cc1cccnc1CC(C)NC(=O)c1cc(COc2cncc(Cl)c2)on1 (centres undefined) | -6.26 |
| COc1ccc(N2CCN(C(=O)c3cccs3)CC2)cc1 | -4.72 |
| Cc1onc(C(=O)Nc2ccc3c(c2)OCO3)c1[N+](=O)[O-] | 1.31 |
| C/C(=N\Nc1nncc2ccccc12)c1ccc(Cl)c([N+](=O)[O-])c1 | 7.54 |
| CC(=O)c1ccc(NC(=O)CCNS(=O)(=O)c2cc(Br)cnc2N)cc1 | 2.1 |
| COc1ccccc1CCNC(=O)c1c(C)nn(CC(C)C)c1Cl | -1.77 |
| Cn1c(NC(=O)c2ccccc2)nc2ccccc21 | -2.69 |
| C=CCNC(=S)/N=c1/ccccn1Cc1ccccc1 | -0.384 |
| CCCCc1nc2cc(C(=O)N3CCCCC3CCO)ccc2o1 (centres undefined) | 6.68 |
| COc1cccc(OCc2cc(C(=O)N3CCN(C(=O)c4ccco4)CC3)no2)c1 | -2.07 |
| CCOc1ccc(C2C(C#N)=C(N)N(N(C)C)C3=C2C(=O)CCC3)cc1 (centres undefined) | -0.497 |
| CC(=O)c1cccc(NC(=O)CN2C(=O)c3cccnc3Oc3ccc(Cl)cc32)c1 | 5.43 |
| O=C(CN1CCN(S(=O)(=O)c2cc(Cl)ccc2Cl)CC1)c1ccc(O)c(O)c1 | -1.85 |
| COc1ccccc1CCCNC(=O)C1CCC(=O)N(CCN2CCOCC2)C1 (centres undefined) | 2.97 |
| COc1ccc(CCNCc2c(-c3ccccc3)n(C)c3ccccc23)cc1 | 0 |

| SMILES | activity change, negative = inhibition [%] |
| --- | --- |
| CCn1nnnc1SCC(=O)Nc1ccc(N(C)C)cc1 | -1.06 |
| O=C(CN1CCCCCC1)Nc1ccc(Br)cc1[N+](=O)[O-] | 3.02 |
| COCCNC(=O)c1ccc2nc(Cc3ccc(OC)c(OC)c3)oc2c1 | -3.43 |
| CCOc1ccc(C(=O)CCN2CCOCC2)cc1 | 0.333 |
| O=C(c1cc(COc2ccc(F)c(F)c2)on1)N1CCOCC1 | -0.905 |
| Cc1cc(Br)ccc1NC(=S)NC1CCCC1 | 0.741 |
| CC(C)c1ccc(NC2CCCN(C(=O)c3ccncc3)C2)cc1 (centres undefined) | -8.23 |
| CC(=O)c1ccc(OC(=O)N2CCOCC2)cc1 | 4.87 |
| CCC(=O)Nc1ccc2nn(-c3ccc(F)cc3)nc2c1 | 4.14 |
| C=CCc1cccc(/C=N/NC(=O)COc2ccc(-n3cnnn3)cc2)c1O | 5.18 |
| O=C(Cc1cccs1)Nc1ccc([N+](=O)[O-])cc1 | 0 |
| COc1ccc(N2CCN(C3CCCCC3NS(=O)(=O)c3ccccc3)CC2)cc1 (centres undefined) | -1.23 |
| CN(C)CCCNC(=S)N1CCC(c2nc3ccccc3[nH]2)CC1 | -1.51 |
| COc1ccc(OCc2cc(C(=O)NCC3(C)COC3)no2)c(Cl)c1 | 2.54 |
| O=C(N/C(=C\c1ccc([N+](=O)[O-])cc1)C(=O)N1CCCCC1)c1ccco1 | 11 |
| c1ccc(-c2ccc(OCCN3CCOCC3)cc2)cc1 | -2.01 |
| COc1cc(C(=S)N2CCOCC2)cc(OC)c1OC(=O)c1ccc([N+](=O)[O-])cc1[N+](=O)[O-] | -6.41 |
| Cc1ccc(-c2noc(C3CCCN(C(=O)c4cccc(Cl)c4)C3)n2)o1 (centres undefined) | 4.59 |
| C/C(=N\NC(=O)c1ccoc1C)c1ccccc1O | 3.18 |
| Cc1ccc(CNC(=O)C(=O)c2cn(CC(=O)N3CCCC3)c3ccccc23)cc1 | -2.55 |

Reference: PubChem BioAssay AID1868 (National Center for Advancing Translational Sciences (NCATS), 2009)
